From PubChem BioAssay AID485297 (National Center for Advancing Translational Sciences (NCATS), 2010) come the findings set out here.

Molecules are shown by their SMILES. Screen size: about 320,000 compounds; about 9,100 (2.8%) were called active. Entries that show only a call come without a potency. Not shown: some 3% with an inconclusive outcome. This is one part of a sample in which actives are shown more often than they occur. Calls come from the whole dose curve; as a rule, active = well fitted activation curve with a large enough effect; inconclusive = small, poorly fitted or top-dose-only effect; inactive = no such curve, though single readings can be large or run the other way.
Potency is the fitted concentration of half-maximal effect.

This test can be described thus: qHTS Assay for Rab9 Promoter Activators. Note: nearly all actives have a fitted effect of over 60% in size. The following applies: Huh7 Rab9 promoter-luciferase reporter, luminescence, 24 h; series mostly up to 9.22 µM. The text has this: NIH Chemical Genomics Center [NCGC] NIH Molecular Libraries Probe Production centers Network [MLPCN] MLPCN Grant: MH089537-01 Assay Submitter (PI): Yiannis A. Ioannou NCGC Assay Overview: Niemann Pick Type C (NPC) is a rare neurodegenerative lipidosis that is characterized by lipid storage in the endosomal/lysosomal system. Treatment modalities for this devastating disease are currently non-existent due to the severe obstacles associated with accessing the central nervous system with proteins or genes (Ioannou, 2000). We have developed a new paradigm, termed "Orphan Receptor Bypass Therapy" (ORByT), to address these disorders. This paradigm posits the existence of endogenous "suppressor" proteins whose expression can dramatically improve LSD pathogenesis. The goal is the identification/discovery of small chemical compounds that can modulate the expression of these proteins and provide a new treatment modality for these devastating disorders. One such protein whose overexpression reverses aspects of the NPC phenotype is Rab9. We have developed and optimized a cell based luciferase reporter assay in 1536 well format for the identification of up-regulators of the Rab9 promoter.
The Rab9 promoter is cloned in front of the luciferase reporter gene, therefore […] promoter activation results in luciferase expression. Frozen stock of the Rab9 promoter transfected Huh7 cells were obtained from the laboratory of Dr. Yiannis Ioannou (The Mount Sinai School of Medicine, New York, NY). Cells were propagated and maintained at NCGC in medium containing RPMI-1640 supplemented with 10% FBS, 2mM L-glutamine, and 50ug/ml penicillin/streptomycin. Cells were harvested in and plated for assays in OP-MEM I reduced-serum medium supplemented with 10% FBS. The Amplite luciferase reporter gene assay kit was purchased from ABD Bioquest and prepared/stored according to manufacturers recommendations. qHTS Assay Setup: 1.Dispensed 5ul of Huh7 cells stably expressing Rab9-luciferase at a density of 1500 cells per well 1536-well plates. 2.Incubate cells at 37C, 5% CO2, and 95% humidity for 2 hours. 3.Transferred 23nl per well of compound in DMSO solution. 4.Incubated at 37C, 5% CO2, and 95% humidity for 24 hours. 5.Dispensed 3ul per well of Amplite reagent(ABD Bioquest) per well. 6.Incubate at ambient for 10 minutes. 7.Read using the luminescence protocol on the ViewLux plate reader (Perkin Elmer).
Background: In qHTS, concentration-response curves come from the screen itself.
As to `O=C(CSc1nnc2ccccn12)c1ccccc1`, the Potency is 2510 nM (active).

On to `Cc1nn(Cc2ccccc2)c(C)c1C(=O)N1CCN(CC(=O)Nc2ccccc2Cl)CC1`, for which the Potency result was “inactive”.

As for `Cc1nc(-c2ccc([N+](=O)[O-])cc2)c(-c2ccccc2)o1`, the Potency entry is “inactive”.

With `COc1cccc(NC(=O)CN(C)C(=O)/C=C/c2cn(-c3ccccc3)nc2-c2cccs2)c1`, the Potency result is “inactive”.

As for `CSc1ccccc1OCc1cc(C(=O)N(C)CCc2c(C)n[nH]c2C)no1`, the Potency result was “inactive”.

Consider `O=C(Nc1nc2ccccc2s1)c1ccc2c(c1)OCO2`, for which the Potency is 316 nM (active).

Take `CC1CCN(C(=O)/C(=C\c2ccccc2F)NC(=O)c2ccccc2)CC1`: the Potency entry is “inactive”.

Take `CCc1ccc(NC(=O)Cn2nnc(C(=O)NCc3ccc4c(c3)OCO4)c2N)cc1`: the Potency entry was “inactive”.

Turning to `CCN(CC)c1ccc2oc(=O)c(C)nc2c1`, the Potency result was “inactive”.

As to `C=CCNC(=O)c1ccc2c3n(nc2c1)-c1ccc(C)cc1CO3`, the Potency is 891 nM (active).

For the compound `COc1ccc(-c2csc(Nc3ccccn3)n2)cc1`, the Potency is 282 nM (active).

Take `CC(=O)Nc1cccc(-c2cnc3ccccc3n2)c1`: the Potency is 3980 nM (active).

Take `C/C(=N\Nc1ccc(S(N)(=O)=O)cc1[N+](=O)[O-])c1cccs1`: the Potency result is “inactive”.

`Cc1ccc(-n2c(SCC(=O)N3CCC(C(=O)O)CC3)nc3ccccc3c2=O)cc1C`: the Potency was 2820 nM (active).

In the case of `Cc1ccnc(NC(=O)c2ccco2)n1`, the Potency entry was “inactive”.

On to `COc1ccc(-c2cc(C(=O)N3CCN(c4ccc(F)cc4)CC3)no2)cc1`, for which the Potency entry was “inactive”.

With `O=S(=O)(NCc1ccc2c(c1)OCO2)c1cccc2nsnc12`, the Potency entry was “inactive”.

For the compound `O=C(CCNS(=O)(=O)c1ccccc1C(F)(F)F)Nc1ccncc1`, the Potency entry was “inactive”.

Take `COC(=O)c1ccc(/C=N/N2C(C)CCCC2C)cc1` (configuration not stated): the Potency is 2240 nM (active).

Take `Cc1cc(C(=O)Nc2ccc(C)c(S(=O)(=O)N3CCOCC3)c2)c2ccccc2n1`: the Potency result was “inactive”.

On to `O=C(CN1CCCSc2ccccc21)N1CCN(S(=O)(=O)c2ccccc2)CC1`, for which the Potency result is “inactive”.

For `Cc1ccc(Cn2ccc(NC(=O)C3C4CCC(C4)C3C(=O)O)n2)cc1` (configuration not stated), the Potency result was “inactive”.

On to `Nc1nc(SCC(=O)Nc2ccc(Cl)c([N+](=O)[O-])c2)n[nH]1`, for which the Potency result was “inactive”.

Take `COc1cc(C(=O)OCC(=O)NC23CC4CC(CC(C4)C2)C3)cc(OC)c1OC`: the Potency result is “inactive”.

Take `COc1ccc(S(=O)(=O)N2CCOCC2)cc1NC(=O)Cc1c(F)cccc1Cl`: the Potency result was “inactive”.

With `Cc1ccc(N/N=C2\COC(C)(C)CC2=O)cc1`, the Potency was 3160 nM (active).

Turning to `COc1cc(C(=O)NCC(c2ccco2)N2CCCC2)ccc1OCc1ccccc1` (configuration not stated), the Potency entry was “inactive”.

For `C=CCn1c(=NC(=O)c2ccc(S(=O)(=O)N3CCCC3)cc2)sc2cc(NC(C)=O)ccc21`, the Potency entry is “inactive”.

In the case of `COc1ccccc1C1CCN(C(=S)Nc2ccc(Br)cc2)CC1`, the Potency entry is “inactive”.

Regarding `COc1cccc(NC(=O)CN(C)C(=O)CSC(=S)N2CCCC2)c1`, the Potency result was “inactive”.

Consider `Cc1cc(NC(=O)CSc2nc(C(C)C)nc3sc4c(c23)CCC(C)C4)no1` (configuration not stated), for which the Potency entry is “inactive”.

In the case of `COc1cc(OC)cc(-c2nnc(N(C)C(=O)c3ccncc3)s2)c1`, the Potency entry is “inactive”.

For the compound `O=C(CCCCO)c1ccc(O)c(Cl)c1`, the Potency entry was “inactive”.

For the compound `O=S(=O)(NC1CC1)c1ccc(Cl)cc1`, the Potency result is “inactive”.

Turning to `Cc1cccc(Nc2nc(-c3ccccc3)cs2)n1`, the Potency was 3980 nM (active).

As for `CC(Sc1ncnc2c1cnn2-c1ccccc1)C(=O)Nc1ccc(N2CCOCC2)cc1` (configuration not stated), the Potency result was “inactive”.

With `CN(CCc1ccccn1)C1CCCN(S(=O)(=O)c2ccccc2Cl)C1` (configuration not stated), the Potency result is “inactive”.

Consider `CC1CCc2sc(C(=O)NCC(c3ccco3)N3CCCCC3)cc2C1` (configuration not stated), for which the Potency entry is “inactive”.

For `COc1ccc(CN2C(=O)C(C)S/C2=N/N=C/c2ccco2)cc1` (configuration not stated), the Potency is 2820 nM (active).

As for `CCOc1ccc(Nc2nc(Cl)nc(N3CCN(c4ccc(OC)cc4)CC3)n2)cc1`, the Potency result was “inactive”.

For the compound `CN1CCN(c2ccc(NC(=O)c3cc(Cl)c4c(c3)OCCO4)cc2)CC1`, the Potency result was “inactive”.

On to `Cc1noc(C)c1/C=N/Nc1ccc2ccccc2n1`, for which the Potency was 708 nM (active).

Turning to `COc1ccc(-n2nnnc2-c2nc3ccccc3s2)cc1`, the Potency is 2820 nM (active).

`O=C(c1cc(-c2cccc(O)c2)on1)N1CCc2ccccc2C1`: the Potency result was “inactive”.

Regarding `O=C(Nc1cccc(NC(=O)c2cccc(F)c2)c1)c1ccccc1`, the Potency entry is “inactive”.

`CC1=NN(C(N)=S)C(=O)C1N=Nc1cc(Cl)ccc1Cl` (configuration not stated): the Potency entry was “inactive”.

As to `Cc1ccc(S(=O)(=O)Nc2nc(CN3CCOCC3)nc3sc(C)c(C)c23)cc1`, the Potency entry was “inactive”.

For `CCCCC(CC)C(=O)Nc1ccc(Cl)cn1` (configuration not stated), the Potency result was “inactive”.

In the case of `O=C(CSc1n[nH]c(-c2cccs2)n1)N1CCCCC1`, the Potency entry was “inactive”.

Turning to `COc1ccccc1N1CCN(C(=O)C2Cc3ccccc3CN2C(=O)c2ccco2)CC1` (configuration not stated), the Potency result is “inactive”.

For `COc1ccc(Br)cc1C(=O)NC(=S)Nc1cc(-c2nc3ccccc3[nH]2)ccc1C`, the Potency entry was “inactive”.

Turning to `CCC(=O)c1cc(F)ccc1OCC(=O)Nc1ccc2c(c1)OCCO2`, the Potency entry was “inactive”.

As to `Cc1ccc2c(CN3CCN(S(=O)(=O)c4ccccc4C(F)(F)F)CC3)cc(=O)oc2c1`, the Potency entry was “inactive”.

Regarding `CCOCC(=O)NCc1ccc2c(c1)cc(C)n2C`, the Potency result was “inactive”.

For the compound `CN(CC(=O)NCC(c1ccccc1)N1CCCC1)S(=O)(=O)c1ccc(Cl)cc1` (configuration not stated), the Potency result was “inactive”.

As to `COc1cc(C(c2c(NC(=O)c3ccco3)sc(C)c2C)N2CCOCC2)cc(OC)c1OC` (configuration not stated), the Potency result was “inactive”.

In the case of `CC(OC(=O)CN1C(=O)c2ccccc2C1=O)C(=O)c1ccccc1` (configuration not stated), the Potency entry is “inactive”.

Regarding `COC(=O)[C@@H]1CCCN1C(=O)c1cc(COc2cccc3cccnc23)on1`, the Potency result is “inactive”.

Regarding `O=C(CSc1nnc(-c2ccc([N+](=O)[O-])cc2)o1)Nc1ccccn1`, the Potency is 398 nM (active).

Consider `Cc1ccc(Nc2nc(N3CCOCC3)nc(N3CCOCC3)n2)cc1Cl`, for which the Potency entry was “inactive”.

Consider `N#Cc1ccc(C2=CC(=O)C[C@H](c3ccc(Cl)cc3)C2)cc1`, for which the Potency entry is “inactive”.

Consider `Cc1ccc(NC(=O)c2csc3c2CCCC3)cc1`, for which the Potency is 1410 nM (active).

Consider `Cn1ccc(NC(=O)Nc2ccc(Cl)cc2)n1`, for which the Potency entry is “inactive”.

With `O=C(COC(=O)CNC(=O)C1CCCCC1)NCc1ccccc1`, the Potency result is “inactive”.

Consider `Cc1sc2ncnc(N3CCC(C(=O)Nc4ccc(F)cc4Cl)CC3)c2c1C`, for which the Potency result is “inactive”.

Turning to `CC(=O)c1ccc(NC(=O)c2cc(-c3cccs3)on2)cc1`, the Potency entry is “inactive”.

With `Nc1cccc(CCc2nc3ccccc3[nH]2)c1`, the Potency result is “inactive”.

With `COc1cccc(/C=C/C(=O)Nc2ccc3c(c2)OCCO3)c1`, the Potency is 1260 nM (active).

As for `Cc1nc2cc(-c3ccc(F)cc3)nn2c(N2CCOCC2)c1C`, the Potency entry is “inactive”.

In the case of `COc1ccc(-c2cc(C(=O)NCCCN3CCOCC3)no2)cc1`, the Potency entry is “inactive”.

As for `O=C(CN(C(=O)CCC(=O)Nc1nccs1)c1ccc(F)cc1)NCc1ccc2c(c1)OCO2`, the Potency result was “inactive”.

Consider `O=C(Nc1cccc(F)c1)NC1CCCc2ccccc21` (configuration not stated), for which the Potency entry is “inactive”.
